About 79,000 compounds went through this panel and 15% of them were active in at least one assay; those are over-represented in the sample as a whole. Active and inactive are the calls of the source. Rule as the data show it: active = growth inhibition above about 70%; inactive = the rest.
How the values were obtained:
[1] = NCI Yeast Anticancer Drug Screen. Data for the rad52 strain (AID 147);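 also: 0% = growth of vehicle-treated control cultures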; conditions: S. cerevisiae rad52 mutant growth inhibition, stronger effect = higher value
Outline: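 Screen used a yeast mutant impaired in DNA repair. After compound exposure, growth was measured. Values reflect inhibition compared with vehicle-treated cells.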

[2] = NCI Yeast Anticancer Drug Screen. Data for the wt1 strain (AID 149);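 also: 0% = growth of vehicle-treated wt1 cultures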; conditions: S. cerevisiae wt1 strain (SPY 50644) growth inhibition, stronger effect = higher value
Outline: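 Yeast wt1 strain exposed to compounds; growth inhibition measured relative to vehicle-treated controls.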

[3] = NCI Yeast Anticancer Drug Screen. Data for the rad50EPP+ strain (AID 151);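 also: 0% = growth of vehicle-treated control cultures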; conditions: S. cerevisiae rad50 mutant strain, stronger effect = higher value
Outline: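 Exposing the rad50EPP+ strain to each compound, growth was compared with vehicle-only cultures to give inhibition.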

[4] = NCI Yeast Anticancer Drug Screen. Data for the mgt1 strain (AID 153); conditions: S. cerevisiae mgt1 mutant growth inhibition, stronger effect = higher value
Outline: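 Genetically defined yeast (mgt1) treated with compound; inhibition of growth expressed against vehicle-treated controls.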

[5] = NCI Yeast Anticancer Drug Screen. Data for the rad50 strain (AID 155);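 also: 0% = growth of vehicle-only cultures of the same strain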; conditions: S. cerevisiae rad50 strain growth inhibition, stronger effect = higher value
Outline: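 Yeast carrying a defined DNA repair defect were exposed to test compounds, and growth was compared with vehicle-treated controls to give percent inhibition.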

[6] = NCI Yeast Anticancer Drug Screen. Data for the mec2-1 strain (AID 157); conditions: S. cerevisiae mec2-1 strain, stronger effect = higher value
Outline: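 Readout is yeast growth inhibition, normalised to vehicle-treated controls, in the mec2-1 strain exposed to compound.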

[7] = NCI Yeast Anticancer Drug Screen. Data for the rad14 strain (AID 159);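 also: 0% = growth of vehicle-treated control cultures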; conditions: S. cerevisiae rad14 strain growth inhibition, stronger effect = higher value
Outline: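 Yeast cells carrying a defined DNA-repair defect were exposed to compounds, and growth inhibition was calculated relative to vehicle-treated control cultures.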

[8] = NCI Yeast Anticancer Drug Screen. Data for the sgs1 mgt1 strain (AID 161);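 also: 0% = growth of cultures given vehicle only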; conditions: S. cerevisiae sgs1 mgt1 strain, stronger effect = higher value
Outline: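 Percent growth inhibition was derived by comparing compound-exposed mutant yeast with vehicle-exposed cultures. The strain carries alterations in DNA damage repair.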

[9] = NCI Yeast Anticancer Drug Screen. Data for the CLN2oe strain (AID 163);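 also: 0% = growth of vehicle-only control cultures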; conditions: S. cerevisiae CLN2oe strain, stronger effect = higher value
Outline: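 Values reflect how much compound exposure reduced yeast growth, referenced to vehicle-exposed cells. Assay organism is a strain with a defined genetic change affecting cell-cycle control.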

[10] = NCI Yeast Anticancer Drug Screen. Data for the cln2 rad14 strain (AID 165);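 also: 0% = growth equal to vehicle treated cultures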; conditions: S. cerevisiae cln2 rad14 strain, stronger effect = higher value
Outline: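 Relative to vehicle controls, growth inhibition of compound-treated cln2 rad14 yeast was recorded.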

[11] = NCI Yeast Anticancer Drug Screen. Data for the bub3 strain (AID 167); conditions: S. cerevisiae bub3 mutant strain, stronger effect = higher value
Outline: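 Compounds were applied to a genetically altered yeast strain carrying a cell-cycle control defect. Growth inhibition was scored against vehicle-treated controls.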

[12] = NCI Yeast Anticancer Drug Screen. Data for the wt2 strain (AID 169);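 also: 0% = growth of vehicle-treated yeast cultures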; conditions: S. cerevisiae wt2 strain growth inhibition, stronger effect = higher value
Outline: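 Values express reduction in yeast growth under compound treatment, referenced to vehicle-treated cells.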

[13] = NCI Yeast Anticancer Drug Screen. Data for the mlh1 strain (AID 171);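 also: 0% = growth of vehicle-treated control cultures of the same strain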; conditions: S. cerevisiae mlh1 strain growth inhibition, stronger effect = higher value
Outline: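 Steps: expose the defined-mutant yeast strain to compound; expose a parallel culture to vehicle; measure growth; express compound effect as inhibition relative to the vehicle culture.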

[14] = NCI Yeast Anticancer Drug Screen. Data for the sgs1 strain (AID 173);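 also: 0% = growth of vehicle-only control cultures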; conditions: S. cerevisiae sgs1 mutant, stronger effect = higher value
Outline: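 Treat defined-mutant yeast with compound; measure growth; calculate inhibition relative to vehicle-treated cells.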

[15] = NCI Yeast Anticancer Drug Screen. Data for the mlh1 rad18 strain (AID 175); conditions: S. cerevisiae mlh1 rad18 strain growth inhibition, stronger effect = higher value
Outline: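 Test agents were incubated with a yeast strain of defined genotype (DNA damage repair defect). Inhibition of growth was derived by comparison with vehicle-exposed cultures.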

[16] = at 5.0 µM (retest, dose inferred, filed as 0.5)
[17] = at 50.0 µM (retest, dose inferred, filed as 5.0)

Measured: growth inhibition

CCOC(=O)c1cc([N+](=O)[O-])c(Sc2ncnc3nc[nH]c23)c([N+](=O)[O-])c1
active: [1]; at 33.0 µM 79% | [1]; at 100.0 µM 90% | [2]; at 100.0 µM 92% | [4]; at 33.0 µM 81% | [4]; at 100.0 µM 89% | [5]; at 33.0 µM 75% | [5]; at 100.0 µM 89% | [6]; at 33.0 µM 89% | [6]; [17] 75% | [6]; at 100.0 µM 91% | [7]; at 33.0 µM 72% | [7]; at 100.0 µM 87% | [9]; at 100.0 µM 83% | [11]; at 33.0 µM 88% | [11]; at 100.0 µM 88% | [12]; at 100.0 µM 85% | [13]; at 33.0 µM 90% | [13]; at 100.0 µM 90% | [14]; at 33.0 µM 71% | [14]; at 100.0 µM 87% | [15]; [17] 89% | [15]; at 50.0 µM 86.2%
inactive: [1]; at 1.2 µM 0% | [1]; at 3.7 µM 0% | [1]; at 11.0 µM 34% | [2]; at 1.2 µM -22% | [2]; at 3.7 µM -26% | [2]; at 11.0 µM -6% | [2]; at 33.0 µM 62% | [3]; at 1.2 µM -8% | [3]; at 3.7 µM -8% | [3]; at 11.0 µM -5% | [3]; at 33.0 µM 6% | [3]; at 100.0 µM 22% | [4]; at 1.2 µM -20% | [4]; at 3.7 µM -29% | [4]; at 11.0 µM 16% | [5]; at 1.2 µM -40% | [5]; at 3.7 µM -18% | [5]; [16] 31% | [5]; at 11.0 µM 11% | [5]; [17] 63% | [5]; at 50.0 µM 17.4% | [6]; at 1.2 µM -22% | [6]; at 3.7 µM -13% | [6]; [16] 29% | [6]; at 11.0 µM 38% | [6]; at 50.0 µM 58% | [7]; at 1.2 µM -34% | [7]; at 3.7 µM -23% | [7]; at 11.0 µM -3% | [8]; [16] 6% | [8]; [17] -13% | [8]; at 50.0 µM 56% | [9]; at 1.2 µM -18% | [9]; at 3.7 µM -2% | [9]; at 11.0 µM 29% | [9]; at 33.0 µM 49% | [10]; [16] -5% | [10]; [17] -64% | [10]; at 50.0 µM 60.3% | [11]; at 1.2 µM -19% | [11]; at 3.7 µM -7% | [11]; [16] 7% | [11]; at 11.0 µM 43% | [11]; [17] 34% | [11]; at 50.0 µM 33.1% | [12]; at 1.2 µM -31% | [12]; at 3.7 µM -25% | [12]; at 11.0 µM 2% | [12]; at 33.0 µM 46% | [13]; at 1.2 µM -28% | [13]; at 3.7 µM -23% | [13]; at 11.0 µM 50% | [14]; at 1.2 µM 13% | [14]; at 3.7 µM 13% | [14]; at 11.0 µM 41% | [15]; [16] 55%

— PubChem BioAssay (NCI)
